Results published in PubChem BioAssay AID504941 (Broad Institute, 2011).
The campaign covered roughly 1,200 compounds. About 170 (14%) were called active. How the calls were made is not given here. These entries were drawn from the full list. Results with a measured potency or affinity are listed apart.

Experiment: E. coli Tat export inhibitors, dose response, cherry-pick, set 2, plate reader (AID 504941)
Conditions: E. coli Tat transport reporter; series mostly up to 38 µM

outcome, inactive:
O=C(Nc1nc2c(s1)CCCC2)c1cccc(S(=O)(=O)N2CCCc3ccccc32)c1
O=C(CCSc1ccccc1)NCC1CCCO1 (stereo unspecified)
CN(C(=O)c1cc2sccc2n1C)C1CCCCC1
O=C(C1CCCO1)N1CCN(c2c3c(nc4cc(-c5ccc(F)cc5)nn24)CCC3)CC1 (stereo unspecified)
CCOc1ccc(Br)cc1CNCCN1CCOCC1
O=C(c1ccc2nc[nH]c2c1)N1CCN(c2ncc(C(F)(F)F)cc2Cl)CC1
CN(C)S(=O)(=O)c1cccc(NC(=O)C2CCN(S(=O)(=O)c3cccs3)CC2)c1
Cn1c(SCC(=O)NCc2cccs2)nnc1-c1ccc(S(=O)(=O)N2CCCC2)cc1
O=C(Cn1cc2c(n1)CCCCC2)N1CCc2ccccc2C1
CC(/C=N/NC(=O)c1n[nH]c2c1CCC2)=C\c1ccccc1
CCC(CO)NC(=O)c1cccc(S(=O)(=O)N2c3ccccc3CC2C)c1 (stereo unspecified)
CC(C)S(=O)(=O)C1=NSC2=NC(=O)/C(=C\c3ccc(-c4cccc(C(=O)O)c4)o3)C(=N)N21
O=C(Nc1cc(N2CCOCC2)ncn1)c1ccccc1
O=C(O)c1ccc(NC2=C(N3CCOCC3)C(=O)c3ccccc3C2=O)cc1
O=C(COC(=O)Cn1cnc2ccccc2c1=O)NCC12CC3CC(CC(C3)C1)C2
CC(=O)NC1=NN(C(C)=O)C2(S1)C(=O)N(C(C)C)c1ccc(C)cc12 (stereo unspecified)
Cc1cc(-c2c(C)[nH]n(-c3ccc(Cl)cc3)c2=O)n(-c2ccc(Cl)cc2)n1
COC(=O)COc1cc2ccccc2cc1C(=O)Nc1ccccc1
O=[N+]([O-])c1cccc(COc2cccc(CN3CCCCC3)c2)c1
CS(=O)(=O)N1CCN(C(=O)c2cccnc2)CC1
CC1(C)CC(=O)C=C(NCCN2CCN(C(=O)Nc3ccccc3)CC2)C1
CC(C)(C)NC(=O)C[C@H]1C[C@H](C(=O)N2CCOCC2)[C@@]2(CCC3CCCC3)c3[nH]c4cc(-c5ccco5)ccc4c3CCN2C1=O
O=C(NCc1cccc(Cl)c1)c1cnn2c1NC(c1ccco1)CC2C(F)(F)F (stereo unspecified)
O=C(CSc1nc2ccccc2c(=O)[nH]1)N1CCN(c2ccccc2F)CC1
CC1Cc2cc(/C(O)=C3/C(=O)C(=O)N(Cc4ccco4)C3c3cccs3)ccc2O1 (stereo unspecified)
CC(C)c1ccc(OCC(=O)NC2=NCCS2)cc1
O=C(CNc1ccc(Cl)cc1)c1ccc(Br)cc1
CCCCOC(=O)C1=C(C)NC(=O)NC1c1ccc2c(c1)OCO2 (stereo unspecified)
CCN1CCCC1CNC(=O)C(=O)NC(C)C (stereo unspecified)
COc1cc(CNCc2ccccn2)ccc1OCc1c(Cl)cccc1Cl
CC1CN(S(=O)(=O)c2ccc(C(=O)Nc3ccccc3F)cc2)CC(C)O1 (stereo unspecified)
Cc1c(NC(=O)Nc2ccccc2)cccc1[N+](=O)[O-]
Clc1ccc(C2[C@H]3CN(Cc4cccnc4)[C@H](c4ccccc4)C34CC2(c2ccccc2)C4)cn1 (stereo partly specified)
Cc1ccc(NC(=O)CCCc2nc3ccccc3s2)c(O)c1
Cc1cnc(C(=O)OCC(=O)Nc2sc3c(c2C#N)CCC3)cn1
N#Cc1cn(CC(=O)N2CCCc3ccccc32)c2ccccc12
COc1cc(S(=O)(=O)Nc2cc(C)cc(C)c2)ccc1F
COc1ccc(OC2OC3COC(c4ccco4)OC3C(O)C2NC(C)=O)cc1 (stereo unspecified)
Cc1ccc(C(=O)CN2/C(=C(\O)c3ccccc3)C(=O)c3ccccc3S2(=O)=O)c(C)c1
CC(=O)c1c(C)[nH]c(C(=O)Nc2ccccc2N2CCOCC2)c1C
COc1cccc(C(=O)NCCS(=O)(=O)NCc2ccccn2)c1
Clc1ccccc1-c1nn2c(-c3ccncc3)nnc2s1
O=C(O)CN1C(=O)CC(Cc2ccc(Cl)cc2)C1=O (stereo unspecified)
Cc1c(N2C(=O)c3cccc4cccc(c34)C2=O)c(=O)n(-c2ccccc2)n1C
CCOC(=O)c1c2c3c(c(Cl)ccc3[nH]c1=O)C(=O)c1ccccc1-2
CCOC(=O)c1ccccc1-n1nnnc1C
CCCCN1CC(COCc2ccccc2)Oc2cccc(N3CCCC3)c2S1(=O)=O (stereo unspecified)
CC(=O)Nc1cccc(Oc2nc(C(F)(F)F)nc3ccccc23)c1
COc1ccc(NS(=O)(=O)c2cc(NC(=O)CCc3ccc(OC)c(OC)c3)ccc2N2CCOCC2)cc1
O=C(CNC1CCCCC1)Nc1cc(S(=O)(=O)N2CCOCC2)ccc1Cl
O=C(CNC1CCCCCC1)Nc1ccccc1N1CCCCC1
COC(c1ccccc1)c1nnc(CCC(=O)N(C)C(C2CC2)C2CC2)o1 (stereo unspecified)
CCOC(=O)C1(Cc2cccc(F)c2)CCN(C2CCOCC2)CC1
C(=N\n1cncn1)/c1ccc(N2CCOCC2)cc1
COc1ccc(/C=N/Nc2ccccn2)cc1O
CC(NC(=O)c1ccc([N+](=O)[O-])cc1[N+](=O)[O-])c1ccc(-c2ccccc2)cc1 (stereo unspecified)
CCOc1ccc(NC(=O)c2ccc(NC(=O)COC(=O)Cc3ccc(OC)cc3)cc2)cc1
Cc1ccc(-n2nnnc2SCC(=O)Nc2ccc3c(c2)OCCO3)cc1C
Cn1ncc(Cl)c1C(=O)NCc1ccc(Cl)cc1
COC(=O)c1ccc(OC(=O)c2nn(C)cc2Cl)c(OC)c1
O=C(Cc1ccccc1Cl)c1ccccc1
CCN(Cc1ccccc1)S(=O)(=O)c1c[nH]c(C(=O)OC)c1
O=C(O)Cn1cc(C(=S)N2CCOCC2)c2ccccc21
CCCCc1ccc(N=N/C(C(=O)Nc2ccc(NC(C)=O)cc2OC)=C(/C)O)cc1
CC(=O)NC(Cc1ccc(F)c(F)c1)C(=O)NC1CCN(c2c(Cc3ccccc3)c(C)nc3ncnn23)CC1 (stereo unspecified)
O=C1CC(c2cc(-c3ccccc3)no2)C1
CNC(=O)CNC(=O)Nc1ccc(C)cc1
CCN(C[C@H]1N[C@@](Cc2ccccc2)(C(=O)OC)[C@H]2C(=O)N(C)C(=O)[C@@H]12)C(C)=O
Cn1cc(CN2CCC(CO)(CCCc3ccccc3)CC2)c(-c2ccccc2)n1
Cc1ccc(NC(=O)c2ccc(Oc3ncccn3)cc2)cc1
Cc1cc(=O)[nH]c(SCC(=O)NCc2ccc3c(c2)OCO3)n1
CC(C)C(=O)Nc1ccc(Nc2ccccc2)cc1
CCCCOc1ccc(NC(=O)c2cc(F)c(F)cc2Cl)cc1
O=C(NCCc1ccccc1)c1n[nH]c2ccccc12
O=C(Cn1nc(C(=O)O)c2ccccc2c1=O)NCc1ccco1
CCc1ccc(C(C(=O)NC2CCCC2)N(CCOC)C(=O)CCC(=O)Nc2cc(C)on2)cc1 (stereo unspecified)
Cc1nc(SCc2ccc(C(=O)O)cc2)c2c(C)c(C)sc2n1
CN(C)CCCNC(=O)C(=O)NCC1CCCO1 (stereo unspecified)
CCO[C@@H]1OC(C(=O)O)=C[C@H](C)[C@H]1CCCO
CC(=O)Oc1ccc(C(=O)Cc2ccccn2)c(O)c1
CC(C)[C@@H](C(=O)N1CCNCC1)n1cc(CCO)nn1
NS(=O)(=O)c1ccc(CCNc2nc(C(F)(F)F)nc3ccccc23)cc1
CCOC(=O)c1cnn(-c2cc(C)c3ccccc3n2)c1N
CCSC(=O)NC12CC3CC(CC(C3)C1)C2
Cc1ccc(C)n1-c1ccc(-c2ccnc(N)n2)cc1
O=[N+]([O-])c1cccc(N(CC(O)CN2CCCCC2)S(=O)(=O)c2ccccc2)c1 (stereo unspecified)
C#CC(C)(CC)NC(=O)c1cc2cccc(CC=C)c2oc1=O (stereo unspecified)
COc1ccc(S(=O)(=O)N2CCC(C(N)=O)CC2)cc1
CCOC(=O)c1c(NC(=O)CSc2n[nH]c(CNc3ccccc3)n2)sc(C)c1C
C=CCN1C=C2C(=O)C(C)(OC(=O)c3ccc(OC)cc3)C(=O)C(c3ccco3)=C2C=C1CCCC (stereo unspecified)
O=C(O)c1cccc(NC(=O)c2ccccc2)c1
CC(C)N(c1ccccc1)c1ccc(NC(=O)COC(=O)CCN2C(=O)c3cccc([N+](=O)[O-])c3C2=O)cc1
O=C(CSc1ncnc2c1nnn2Cc1ccccc1F)NCC1CCCO1 (stereo unspecified)
O=C(CSc1cn(CCNC(=O)c2c(F)cccc2F)c2ccccc12)NCC1CCCO1 (stereo unspecified)
Cc1ccccc1OCC(=O)Nc1ccc(S(=O)(=O)Nc2onc(C)c2C)cc1
O=C(/C=C/Nc1ccccc1Br)c1ccccn1
CC1(C)CC(NC(=O)c2ccc(-c3ccc([N+](=O)[O-])cc3)o2)CC(C)(C)N1
Cc1ccc(NC(=S)NC(=O)c2ccc(F)cc2)cc1S(=O)(=O)Nc1ccccc1Cl
C[C@H]1CN([C@@H](C)CO)C(=O)c2cccc(NS(=O)(=O)c3ccc(F)cc3)c2O[C@H]1CN(C)Cc1ccc(Cl)c(Cl)c1
COC(C(=O)Nc1ccnn1C1CCN(C(=O)c2ccc(C=O)cc2)CC1)c1ccccc1 (stereo unspecified)
Cc1ccc(NC(=O)c2cccs2)cc1S(=O)(=O)Nc1cccc(Cl)c1
Cc1ccccc1-n1c(SCC(=O)N2CCOCC2)nc(O)c(Cc2ccccc2)c1=O
COCCn1c(=NC(=O)c2ccc3c(c2)OCCO3)sc2cc(S(N)(=O)=O)ccc21
CN1CCc2c(sc3nc(SCC(=O)N4CCOCC4)nc(N)c23)C1
COC(=O)C1(S(=O)(=O)C2(C(=O)OC)CCCC2)CCCC1
Cc1ccc(NCc2nnc3n2CCCCC3)c(C)c1
